Tau fluor cs = counter-screen for tau fibril formation inhibitors. actives 0.93% (n = 280,000). AID 1463. tau K18 P301L Alexa594 fluorescence, heparin fibrillization. Potency, µM (series often up to 57.7 µM), inactives show top-dose activity change, negative = decrease; note: nearly all actives have a fitted effect of over 55% in size
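Human K18 P301L tau (15 uM unlabeled plus 0.24 uM Alexa 594-labeled, final) in 100 mM sodium acetate pH 7 was mixed with compound and 20 uM heparin and incubated 6 hr at 37 C.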
Sfp PPTase inh = Sfp phosphopantetheinyl transferase inhibition; AID 1490; actives 3.5% (n = 310,000); Biochemical Sfp PPTase activity, qHTS; Potency, µM, without a hit: largest response in the series, negative = inhibition, hits mostly inhibitors;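 note: the enzyme is Sfp with the accession as filed and its product quenches rhodamine fluorescence; 0% = enzyme reaction without inhibitor and -100% = no enzyme wells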
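Fluorescence-quenching assay with 15 nM Sfp, 5 uM rhodamine-CoA and 12.5 uM BHQ-2-labelled ybbR peptide in pH 7.6 Hepes/MgCl2 buffer. Enzyme was pre-incubated with compound for 15 min at room temperature. Rate was taken from the 30-min fluorescence change (525/598 nm).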
Tau ThT inhib = blocks human tau fibril formation measured by thioflavin T; P10636; AID 1460; actives 2.1% (n = 270,000); recombinant tau K18 P301L, heparin-induced fibrillization, ThT fluorescence; Potency, µM (highest dose often 57.4 µM), inactives show at the highest dose activity, negative = inhibition, usual class: inhibitors; note: nearly all actives have a fitted effect of over 55% in size
Target sequence (P10636 561-689 P618L limits assumed): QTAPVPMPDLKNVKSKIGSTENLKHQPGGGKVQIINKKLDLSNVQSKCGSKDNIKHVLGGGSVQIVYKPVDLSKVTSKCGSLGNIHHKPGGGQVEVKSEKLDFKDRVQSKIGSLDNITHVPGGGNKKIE
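Fibril formation assay: tau K18 P301L at 15 uM with trace Alexa 594 label, heparin inducer 20 uM, pH 7 sodium acetate buffer, 37 C for 6 hr; endpoint ThT signal.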
PLK1 PBD inh = PLK1 (human) polo-box domain binding inhibition | Plk1 PBD binding of FITC phosphopeptide, fluorescence polarization | P53350 | AID 720504 | Potency, µM, inactives show max response, negative = inhibition, hits mostly inhibitors | actives 2.8% (n = 360,000); note: series mostly up to about 57 µM; nearly all actives have a fitted effect of over 65% in size
Target sequence (P53350 whole entry, looked up, the tested form may be a part): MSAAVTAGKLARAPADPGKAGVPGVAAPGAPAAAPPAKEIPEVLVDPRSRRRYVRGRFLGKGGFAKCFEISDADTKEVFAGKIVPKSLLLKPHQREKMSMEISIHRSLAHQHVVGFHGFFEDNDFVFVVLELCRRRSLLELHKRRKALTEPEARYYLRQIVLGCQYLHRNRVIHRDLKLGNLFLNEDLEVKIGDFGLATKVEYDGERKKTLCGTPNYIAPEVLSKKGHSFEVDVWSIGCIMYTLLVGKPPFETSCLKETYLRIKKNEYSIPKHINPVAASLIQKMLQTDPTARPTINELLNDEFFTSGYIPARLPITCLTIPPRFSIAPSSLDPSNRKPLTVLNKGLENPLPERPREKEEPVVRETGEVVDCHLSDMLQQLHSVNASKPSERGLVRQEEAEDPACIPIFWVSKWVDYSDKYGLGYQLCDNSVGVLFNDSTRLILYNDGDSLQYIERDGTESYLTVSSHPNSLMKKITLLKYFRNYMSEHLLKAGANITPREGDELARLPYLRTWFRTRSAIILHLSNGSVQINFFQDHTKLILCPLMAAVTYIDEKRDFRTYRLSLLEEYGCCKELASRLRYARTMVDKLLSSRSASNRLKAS
VDR inh = blocks the human vitamin D receptor | P11473 | VDR-SRC2-3 peptide fluorescence polarization, 2 h | Potency, µM, inactives show max response, negative = inhibition, actives largely listed as inhibitors | actives 0.93% (n = 400,000)
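Fluorescence polarization assay measuring small-molecule disruption of VDR binding to the coregulator peptide SRC2-3. Compounds were pin-transferred (23 nl) into the reagent mix and incubated 2 h at room temperature before reading.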
Tau fibril FP = blocks human tau fibril formation measured by polarization; K18 P301L tau heparin fibrillization, Alexa594 FP, 6 h; Potency, µM (series often up to 57.7 µM), for the others: at the highest dose activity, negative = inhibition, most hits filed as inhibitors; P10636; actives 0.39% (n = 280,000); AID 1468; note: nearly all actives have a fitted effect of over 55% in size
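Steps: dispense K18 P301L tau (15 uM plus 0.24 uM Alexa 594 tracer, final) in pH 7 sodium acetate; add compound; add heparin (20 uM final); incubate 6 hr, 37 C; add ThT (30 uM final); after 1 hr ambient, read FP.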
* = called active by the depositor; ? = inconclusive; . = no result given; ! = repeats disagree; [ ] = another dose, or the depositor's remark. In the library only some 6% were active in any assay of this set; here they are far more common. Calls come from the whole dose curve; as a rule, active = well fitted curve in the direction sought with a large enough effect; inconclusive = small, poorly fitted or top-dose-only effect, or another doubt; inactive = no such curve, though single readings can be large; an effect the other way counts as inactive or inconclusive. Unless noted, % is set by controls: 0 for no effect and ±100 for the full control effect; potency is the fitted concentration of half-maximal effect.

SMILES	Tau fluor cs	Sfp PPTase inh	Tau ThT inhib	PLK1 PBD inh	VDR inh	Tau fibril FP
CCOc1ccc(N(CC(=O)NCCSCc2ccc(Cl)cc2)S(C)(=O)=O)cc1	.	-5.9%	.	-16.7%	-22.8%	.
COc1ccc(N=C2SCC(=O)N2C)cc1	.	.	.	-21.6%	.	.
Cc1ccc(Cl)cc1NC(=O)CCCN1C(=O)CCn2nc(-c3cn(C)c4ccccc34)cc21	-8.4%	.	-10.5%	.	7.0%	?
CC(C)N(Cc1cnn(C)c1)Cc1nc(COc2ccccc2)no1	-13.9%	8.0%	-1.6%	21.2µM*	-13.4%	3.9%[2.34 µM]
c1cncc(-c2nc(NCc3ccco3)c3ccccc3n2)c1	-26.7%	79.4µM*	?	-3.5%	0.7%	-2.4%
COc1ccc(NC(=O)C2(C)CCN2Cc2cccc(OC)c2F)cc1OC (centres undefined)	.	.	.	-0.4%	.	.
CC(=O)c1cccc(NC(=O)Nc2cnn(Cc3ccc(Cl)cc3Cl)c2)c1	8.91µM*[quencher]	-21.0%	-10.1%	-3.9%	-1.2%	?
COc1ccccc1/C=C/C=N\N1CCN(Cc2ccccc2Cl)CC1	?	22.4µM*	?	0.8%	7.5%	5.9%
COc1ccc(N2C(=O)c3ccccc3NC2c2ccc(OC)c(COc3ccccn3)c2)cc1 (centres undefined)	-9.1%	1.5%	-9.8%	7.4%	-1.5%	14.1%
O=C(NCCCc1ccccc1)c1cc(COc2ccc(F)cc2Cl)on1	.	11.5%	.	29.9µM*	?	.
O=C1C2C3C=CC(CC3)C2C(=O)N1c1ccc(Br)cc1[N+](=O)[O-] (centres undefined)	.	16.9%	.	-7.1%	10.1%	.
COc1ccccc1N=Cc1nc(-c2ccccc2)oc1OC(C)=O	?	-9.7%	25.1µM*	?	?	?
O=C(CC12CC3CC(CC(C3)C1)C2)NCc1ccccc1	.	16.4%	.	-1.0%	-18.7%	.
COC(=O)CC1C(=O)NCCN1C(=S)NC(=O)c1ccccc1[N+](=O)[O-] (centres undefined)	-1.4%	79.4µM*	-9.6%	-18.2%	-7.8%	6.8%
CC1/C=C/C=C/C=C/C=C/C=C/C=C/C=C/C(OC2OC(C)C(O)C(N)C2O)CC2O[C@@](O)(CC(O)CC(O)C(O)CCC(O)CC(O)CC(=O)OC(C)[C@H](C)C1O)CC(O)C2C(=O)O (some centres undefined)	?	-64.8%	3.98µM*	.	50.1µM*	3.98µM*
COc1ccc(S(=O)(=O)N2CC=C(C(=O)NC3CCCC3)CC2)cc1	.	8.1%	.	29.9µM*	-24.2%	.
CCOC(=O)c1sc(=S)n(-c2ccc(Cl)cc2)c1SC	-13.3%	-11.3%	0.0%	-16.3%	-2.0%	0.1%
O=C(c1cccc(N2C(=O)C3C4C=CC(C4)C3C2=O)c1)N1CCCCCC1 (centres undefined)	-3.7%	17.8%	-6.5%	-4.9%	-1.5%	-2.1%
CCN(CC)c1ccc(NC(=O)Nc2cccc(C(C)=O)c2)cc1	17.8µM*[quencher]	-25.8%	?	-10.1%	1.2%	13.3%
Cc1cccc(-c2nsc(SCC(=O)N3CCCC3)n2)c1	-10.0%	?	-17.2%	?	4.8%	-3.1%
Cn1c(=O)c2c(nc(Oc3ccccc3Cl)n2Cc2ccc(C#N)cc2)n(C)c1=O	-8.9%	.	-3.9%	.	-8.6%	-16.0%
CCOc1ccc2c(c1)c1nnc(SCC3CCCO3)nc1n2C (centres undefined)	-8.5%	24.5%	?	26.7µM*	-27.1%	-0.7%
CCSc1nnc(NC(=O)C(C)C)s1	-3.2%	0.0%	-2.1%	-1.3%	-2.4%	-0.8%
CCOc1ccccc1C=NNC(=O)C1CC1	.	.	.	-6.2%	10.7%	.
Cc1ccc(S(=O)(=O)N2C[C@H]3C(=O)C[C@@H](c4ccccc4C)N(S(=O)(=O)c4ccc(C)cc4)[C@H]3C[C@H]2c2ccccc2)cc1	.	.	.	-7.6%	.	.
SMILES	Tau fluor cs	Sfp PPTase inh	Tau ThT inhib	PLK1 PBD inh	VDR inh	Tau fibril FP
CO/N=C(/C(=O)N[C@@H]1C(=O)N2C(C(=O)O)=CCS[C@H]12)c1csc(N)n1	.	50.1µM*	.	.	35.5µM*	.
N#CC1=C(N)NC(SCC(=O)c2ccccc2)=C(C#N)C12CCCC2	?	?	?	-29.5%	0.4%	13.5%
CCOC(=O)CCN1C(=O)[C@@H]2[C@H]3C(=CC[C@H]2C1=O)C(=O)[C@H]1O[C@H]1[C@H]3O	-24.1%[11.6 µM]	-5.9%	3.98µM*	.	.	?
COC(=O)N/N=C(\C)c1ccc(C)c([N+](=O)[O-])c1	-1.7%	-6.5%	3.2%	-0.7%	-11.5%	4.3%
CN(Cc1ccccc1)C(=O)[C@@H]1CCCN1C(=O)[C@@H]1CCCN1C(=O)OC(C)(C)C	.	.	.	3.7%	.	.
O=C(Nc1nccs1)C(Br)C(Br)c1ccccc1 (centres undefined)	.	50.1µM*	.	0.947µM*	28.2µM*	.
CCOC(=O)c1sc(N2C(=O)C(O)=C(C(=O)c3ccco3)C2c2ccc(C)o2)nc1C (centres undefined)	.	39.8µM*	.	?	?	.
CC1=CC2(O)OCCN(CCO)C2=CC1=O (centres undefined)	?	56.2µM*	28.2µM*	-4.6%	14.7%	?
COC(=O)C1(CO)NC(c2cccs2)C2C(=O)N(c3ccccc3)C(=O)C21 (centres undefined)	-4.3%	10.2%	1.8%	26.7µM*	17.9%	-0.8%
CCCCCCCCN1C(=O)[C@H](CC(=O)N2CCSCC2)C[C@@]2(C(=O)OCC)CCCC=C12	.	.	.	-14.2%	.	.
CC(c1ccccc1)C1CC(=O)N(Cc2ccco2)C1=O (centres undefined)	-5.9%	22.4µM*	-17.9%	-22.1%	-16.9%	-9.8%
O=C(O)CCCCCNC(=O)/C(=C\c1ccco1)NC(=O)c1ccco1	.	-14.8%	.	-9.0%	5.4%	.
CC(=O)c1ccc(S(=O)(=O)Nc2ccc(-c3cn4c(C)csc4n3)cc2)cc1	?	.	?	.	25.1µM*	5.4%
O=C(CCOc1ccccc1)N1CCN(c2ccc(O)cc2)CC1	-15.2%	50.1µM*	?	2.5%	5.1%	6.4%
Cc1ccc(/C=C/C(=O)O)cc1S(=O)(=O)Nc1ccc(C(=O)O)cc1	-0.2%	-8.7%	.	26.7µM*	-7.9%	0.2%
Cc1cc(N)n2ncc(-c3ccccc3)c2n1	?	8.6%	?	-7.1%	15.0%	3.9%
COc1ccc(N=Nc2c(N)n[nH]c2N)cc1	-28.6%	-1.1%	14.1µM*	-5.9%	-13.8%	0.7%
COc1ccc(NC(=S)N2CCN(C(=O)c3ccco3)CC2)cc1	.	-0.7%	.	-3.7%	14.9%	.
COc1ccc(N2CCN(S(=O)(=O)c3ccc(C4CCCCC4)cc3)CC2)cc1	-17.5%	.	-2.5%	.	14.4%	2.6%
Cc1ccccc1C(=O)N1CCN(CCc2ccccn2)CC1	-1.5%	.	-3.0%	.	-1.8%	-2.6%
O=C(O)/C=C/C(=O)Nc1cccc2c1-c1ccccc1C2=O	.	.	.	-5.8%	1.2%	.
COC(=O)C1=C(C)N(CCc2c[nH]c3ccccc23)C(=O)/C1=C\N(C)C	?	17.8µM*	14.1µM*	23.8µM*	?	-17.5%
COc1ccc(NC(=O)CSc2nnc(-c3ccco3)n2C)cc1	3.7%	16.9%	-2.1%	-2.6%	5.9%	-2.7%
Cc1cccc(C)c1NC(=O)CN(CC(=O)O)CC(=O)O	.	44.7µM*	.	.	4.9%	.
COc1ccc(/C=C2/C(=O)ON=C2C)cc1Cl	.	79.4µM*	.	2.12µM*	?	.
COC(=O)/C=C1/S/C(=N/NC(=O)c2ccc(OC)cc2)NC1=O	.	2.3%	.	-12.8%	-2.0%	.
CC1(C)Cc2c(C#N)c(NCC3CCCO3)nc(-c3ccco3)c2CO1 (centres undefined)	-6.9%	7.94µM*	?	-10.3%	-0.4%	-2.4%
